Data reported in PubChem BioAssay (NCI).
This is part of a sample that, as a whole, favours compounds with a hit. Of some 79,000 tested, about 15% had one in any assay. A number with no mark means an inactive call. Activity calls are given as the source filed them. No stated cut-off is given here; in the data, active means growth inhibition above about 70%; inactive means the rest.

Tests used:
[1] = NCI Yeast Anticancer Drug Screen. Data for the rad50 strain (AID 155);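 further: 0% = growth of vehicle-only cultures of the same strain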; conditions: S. cerevisiae rad50 strain growth inhibition, active compounds read high
Outline: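 Cells are treated with compound, grown, and their growth is then scored against vehicle-only cultures of the same repair-deficient yeast strain.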

[2] = NCI Yeast Anticancer Drug Screen. Data for the mec2-1 strain (AID 157); conditions: S. cerevisiae mec2-1 strain, active compounds read high
Outline: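 Growth inhibition is read against vehicle-treated controls after compound exposure of the mec2-1 yeast strain, which is defective in DNA damage repair or cell cycle control.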

[3] = NCI Yeast Anticancer Drug Screen. Data for the sgs1 mgt1 strain (AID 161);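 further: 0% = growth of cultures given vehicle only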; conditions: S. cerevisiae sgs1 mgt1 strain, active compounds read high
Outline: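 Yeast cells carrying a defined DNA-repair defect were exposed to test compounds. Growth inhibition was measured relative to vehicle-treated controls.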

[4] = NCI Yeast Anticancer Drug Screen. Data for the cln2 rad14 strain (AID 165);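 further: 0% = growth equal to vehicle treated cultures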; conditions: S. cerevisiae cln2 rad14 strain, active compounds read high
Outline: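 Growth inhibition, relative to vehicle-treated controls, is the read-out. The test organism is a yeast strain with defined genetic alterations, cln2 rad14.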

[5] = NCI Yeast Anticancer Drug Screen. Data for the bub3 strain (AID 167); conditions: S. cerevisiae bub3 mutant strain, active compounds read high
Outline: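 Part of a panel of yeast mutants defective in DNA damage repair or cell cycle regulation. Each strain is grown with compound, and inhibition is calculated relative to solvent-treated cultures.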

[6] = NCI Yeast Anticancer Drug Screen. Data for the mlh1 rad18 strain (AID 175); conditions: S. cerevisiae mlh1 rad18 strain growth inhibition, active compounds read high
Outline: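 Cells of a genetically altered yeast strain, deficient in DNA damage repair, were treated with compound. Their growth was then compared with that of vehicle-treated cultures to give inhibition.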

[7] = at 5.0 µM (retest, dose inferred, filed as 0.5)
[8] = at 50.0 µM (retest, dose inferred, filed as 5.0)

Compound	growth inhibition [1, 7]	growth inhibition [1, 8]	growth inhibition ([1]; at 50.0 µM)	growth inhibition [2, 7]	growth inhibition [2, 8]	growth inhibition ([2]; at 50.0 µM)	growth inhibition [3, 7]	growth inhibition [3, 8]	growth inhibition ([3]; at 50.0 µM)	growth inhibition [4, 7]	growth inhibition [4, 8]	growth inhibition ([4]; at 50.0 µM)	growth inhibition [5, 7]	growth inhibition [5, 8]	growth inhibition ([5]; at 50.0 µM)	growth inhibition [6, 7]	growth inhibition [6, 8]	growth inhibition ([6]; at 50.0 µM)
CN(C)CC[N+](C)(C)Cc1ccc(C[N+](C)(C)CC[N+](C)(C)Cc2ccc(CCl)cc2)cc1	0%	0%	99% (active)	-39%	-1%	98% (active)	-1%	2%	97.9% (active)	1%	2%	96% (active)	-6%	2%	97.8% (active)	-1%	-1%	98.7% (active)
C=C(C)COc1ccccc1C(OCC)OCC	1%	21%	49.9%	7%	19%	14.9%	3%	28%	29.1%	-1%	27%	13.7%	0%	20%	31.6%	0%	39%	78.5% (active)
CCCCCCCCCCCCCC(=O)CBr	11%	84% (active)	87.5% (active)	4%	85% (active)	80.1% (active)	35%	99% (active)	84.5% (active)	2%	68%	66.2%	9%	98% (active)	85.8% (active)	5%	90% (active)	81.1% (active)
[O-]c1c2cc(-[n+]3c(-c4ccccc4)cc(-c4ccccc4)cc3-c3ccccc3)cc1CO[C@@H](c1ccccc1)[C@H](c1ccccc1)OCCOCCO[C@@H](c1ccccc1)[C@H](c1ccccc1)OC2	97% (active)	95% (active)	87.5% (active)	98% (active)	95% (active)	91.4% (active)	98% (active)	97% (active)	88.4% (active)	95% (active)	97% (active)	88.6% (active)	97% (active)	72% (active)	89% (active)	98% (active)	94% (active)	29.6%
CC(=O)N1OC2(C)c3ccccc3C1(C)c1ccccc12	99% (active)	94% (active)	99.2% (active)	99% (active)	97% (active)	99.4% (active)	99% (active)	96% (active)	97.9% (active)	98% (active)	95% (active)	99.2% (active)	99% (active)	96% (active)	99.4% (active)	99% (active)	95% (active)	99.1% (active)
C[n+]1c(/C=C/c2ccccc2Cl)ccc2ccccc21	-3%	37%	98.7% (active)	2%	80% (active)	99% (active)	-8%	35%	99.2% (active)	0%	34%	98.5% (active)	-5%	33%	98.8% (active)	-8%	48%	98.8% (active)
Cc1cc(NC(=S)SCc2ccc(Cl)cc2)c([N+](=O)[O-])cc1C	65%	95% (active)	96% (active)	45%	97% (active)	98.2% (active)	90% (active)	96% (active)	97.3% (active)	42%	92% (active)	94.3% (active)	53%	97% (active)	96.2% (active)	98% (active)	96% (active)	97.2% (active)
Cc1cc(N=Nc2ccccc2C)c(N)cc1N	-12%	56%	99.2% (active)	-11%	97% (active)	99.2% (active)	4%	90% (active)	99.5% (active)	-27%	40%	98.3% (active)	-14%	86% (active)	99.3% (active)	-13%	90% (active)	99.5% (active)
CN1CCCC(C(=O)OCC(=O)C2(O)CCC3C4CCC5=CC(=O)CCC5(C)C4C(O)CC32C)C1 (configuration not stated)	13%	11%	29.2%	-5%	0%	5%	-7%	5%	-11%	3%	8%	38.4%	-7%	9%	12.4%	-3%	35%	42.9%
CC(=O)NNc1nc(C)c(C(=O)NNC(=O)C(=O)Nc2c(C)cccc2C(C)C)s1	3%	85% (active)	43.1%	1%	88% (active)	33%	6%	89% (active)	47%	0%	49%	9%	4%	87% (active)	37.5%	-4%	74% (active)	44.1%
C(=Nc1ccccc1)c1cn(Cc2ccccc2)c2ccccc12	90% (active)	95% (active)	83.1% (active)	99% (active)	99% (active)	-10.2%	99% (active)	99% (active)	64.7%	100% (active)	99% (active)	-12.6%	99% (active)	99% (active)	11.6%	99% (active)	97% (active)	36.9%
CCC1(C)OC(=O)C(c2ccccc2)O1 (configuration not stated)	1%	-6%	9.2%	-2%	7%	-1.85%	5%	-5%	-19.5%	2%	1%	9.7%	2%	3%	-6.45%	-2%	-5%	17.1%
O=C1c2ccccc2S(=O)(=O)CC1Br (configuration not stated)	-7%	96% (active)	99.2% (active)	-21%	85% (active)	99.7% (active)	13%	98% (active)	99.3% (active)	6%	58%	99.3% (active)	-4%	89% (active)	99.4% (active)	30%	98% (active)	99.2% (active)
c1cc(CCSSCCc2ccncc2)ccn1	7%	89% (active)	27.5%	1%	87% (active)	50.9%	-1%	79% (active)	33.5%	4%	42%	72.8% (active)	1%	98% (active)	38.4%	2%	92% (active)	30.3%
Cc1cc(Nc2ccc(O)c(CN3CCN(Cc4cc(Nc5cc(C)nc(N)n5)ccc4O)CC3)c2)nc(N)n1	8%	95% (active)	97.5% (active)	6%	96% (active)	96.9% (active)	5%	96% (active)	97.5% (active)	12%	94% (active)	89.7% (active)	9%	95% (active)	95.4% (active)	7%	97% (active)	97.5% (active)
CCOC(=O)OCCSCCOC(=O)OCC	-14%	19%	-4.35%	-12%	36%	17.6%	-5%	8%	14.2%	15%	-6%	13.8%	-9%	18%	19%	0%	47%	-9.65%
CC(C)CC(CC(C)C)NCC(C)OC(=O)C(c1ccccc1)c1ccccc1 (configuration not stated)	-1%	94% (active)	29.2%	-8%	78% (active)	50.3%	-3%	97% (active)	84.8% (active)	-3%	73% (active)	20.9%	-9%	93% (active)	68.2%	18%	96% (active)	95.2% (active)
O=C(NNc1ccccc1)C(O)C(=O)C(O)C(O)C(O)CO (configuration not stated)	1%	27%	9.45%	-1%	8%	21.9%	9%	6%	61.8%	-2%	14%	-14.1%	8%	34%	80% (active)	5%	28%	75.2% (active)
COc1ccc2c(Cc3ccc(O)cc3)cncc2c1O	-1%	6%	8.65%	-8%	26%	51.5%	-3%	16%	-7.15%	5%	4%	91.8% (active)	-5%	-4%	71.5% (active)	6%	27%	97.6% (active)
